# From ChEMBL document CHEMBL3988442, “University of Dundee, Small-Polar-MMV Screening Library” (2021)
# What was measured:
# [1] = target: T1, Aspartate--tRNA(Asp/Asn) ligase (Mycobacterium tuberculosis (strain ATCC 25618 / H37Rv)) (UniProt P9WFW3); assay: Assay for Asp RNA synthetase-1 from Mycobacterium tuberculosis; assay type: functional; design: scale not given: direction of the effect not stated beside the values; details: 30 µM; note: in the data most compounds retested in dose-response had high values
# T1 sequence (whole entry): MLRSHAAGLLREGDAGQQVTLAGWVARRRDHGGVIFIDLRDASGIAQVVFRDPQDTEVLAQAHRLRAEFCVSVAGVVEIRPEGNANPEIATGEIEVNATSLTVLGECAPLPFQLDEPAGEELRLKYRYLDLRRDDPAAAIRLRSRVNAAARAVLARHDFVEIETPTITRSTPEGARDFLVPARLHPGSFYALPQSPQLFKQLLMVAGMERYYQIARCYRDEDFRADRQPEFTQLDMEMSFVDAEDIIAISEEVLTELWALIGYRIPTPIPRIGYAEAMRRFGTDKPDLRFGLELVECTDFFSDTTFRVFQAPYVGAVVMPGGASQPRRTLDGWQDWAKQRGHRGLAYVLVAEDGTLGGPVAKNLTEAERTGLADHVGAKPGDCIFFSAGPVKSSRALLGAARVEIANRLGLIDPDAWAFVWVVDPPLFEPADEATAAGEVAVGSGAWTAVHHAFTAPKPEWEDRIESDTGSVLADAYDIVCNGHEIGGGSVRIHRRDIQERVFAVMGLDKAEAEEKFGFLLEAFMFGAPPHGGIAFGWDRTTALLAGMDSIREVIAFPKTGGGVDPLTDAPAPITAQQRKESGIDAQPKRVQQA
# [2] = target: Shiga toxin 2 (Escherichia coli O157:H7) (UniProt P09385+P09386); assay: E. coli 0.157:H7 Shiga Toxin SOP - stx2 screening assay; assay type: functional; design: scale not given: direction of the effect not stated beside the values; details: 30 µM
compound,measurement,setting,value
CC(CN1CCN(C)CC1)NC(=O)c1cc(Cl)c2c(c1)OCO2 (stereo unspecified),Percent Effect,[1],3.29%
same,Percent Effect,[2],-0.562%
Cc1ccc2c(n1)N(CCn1cccn1)CCN(C(=O)NC1CC1)C2,Percent Effect,[1],0.917%
same,Percent Effect,[2],6.77%
Cc1cccc(-n2cc(C(=O)N3CCn4c(C)nnc4C3)nn2)c1,Percent Effect,[1],-2.42%
same,Percent Effect,[2],-92.9%
Cc1cc(C)c2nc(CN3CCOC(CCO)C3)cc(O)c2c1 (stereo unspecified),Percent Effect,[1],-0.725%
same,Percent Effect,[2],-15.7%
CCn1ncnc1C(C)NC(=O)C1CCN(C(=O)COC)CC1 (stereo unspecified),Percent Effect,[1],6.73%
same,Percent Effect,[2],11.1%
Cc1cc(C(F)(F)F)c2c(C3CCN(S(=O)(=O)N(C)C)CC3)noc2n1,Percent Effect,[1],7.31%
same,Percent Effect,[2],0.93%
O=C(NS(=O)(=O)c1cc(Cl)sc1Cl)c1cccc2c1OCCO2,Percent Effect,[1],1.84%
same,Percent Effect,[2],-6.84%
Cc1nn(C)c(C)c1C1COCCN1C(=O)c1n[nH]c2ccccc12 (stereo unspecified),Percent Effect,[1],-1.46%
same,Percent Effect,[2],-15.4%
Cc1ccc(CN2CCCC3(COCCN(Cc4c[nH]nn4)C3)C2)o1 (stereo unspecified),Percent Effect,[1],4.69%
same,Percent Effect,[2],-4.03%
O=C(c1ccsc1)N1CCc2c(CNc3ncccn3)n[nH]c2C1,Percent Effect,[1],-0.641%
same,Percent Effect,[2],-33.5%
Cc1nc(C)n(C2CCCN(C(=O)c3ccccc3C)C2)n1 (stereo unspecified),Percent Effect,[1],0.173%
same,Percent Effect,[2],18.2%
O=C(NCCN1CCCCC1)c1nc2ccccc2c(=O)[nH]1,Percent Effect,[1],-1.02%
same,Percent Effect,[2],-53.5%
CCn1nc2c(cc1=O)CN(Cc1nc3ccccc3c(=O)[nH]1)CC2,Percent Effect,[1],-3.91%
same,Percent Effect,[2],1.48%
Cn1ncc2c1CCCC2NCc1cnc(-c2ccccc2)nc1 (stereo unspecified),Percent Effect,[1],8.81%
same,Percent Effect,[2],-1.99%
CN1CCCC(Cc2cncc(C(=O)NCC3CC3)c2)C1 (stereo unspecified),Percent Effect,[1],-1.03%
same,Percent Effect,[2],2.18%
Cc1cc(NC(=O)CN2CCc3cnc(C)nc3C2)on1,Percent Effect,[1],-1.18%
same,Percent Effect,[2],-34.7%
Cc1ccc(-c2nnc(CN3CCc4cnc(C)nc4C3)o2)cc1,Percent Effect,[1],2.13%
same,Percent Effect,[2],-61%
C[C@@H]1CN(C(=O)c2cnc(C3CC3)nc2)CC[C@@]1(O)C1CCOCC1,Percent Effect,[1],1.53%
same,Percent Effect,[2],0.847%
COCCN1C(=O)CCC12CCN(C(=O)CC1CC1)CC2,Percent Effect,[1],2.75%
same,Percent Effect,[2],0.89%
Cc1nc(CN2C(=O)CCC23CCN(c2ncccn2)CC3)cs1,Percent Effect,[1],4.19%
same,Percent Effect,[2],-30.4%
CCCc1nc(CN2CCN(Cc3noc(CCC)n3)CC2)no1,Percent Effect,[1],-5.2%
same,Percent Effect,[2],-39.2%
COC[C@]12COC[C@H]1CN(Cc1cc(OC)cc(OC)c1)C2,Percent Effect,[1],-1.51%
same,Percent Effect,[2],-6.3%
CS(=O)(=O)NC1CCN(C(=O)NCCc2ccccc2F)CC1,Percent Effect,[1],-3.88%
same,Percent Effect,[2],-19.2%
Cc1cccc(CN2C(=O)CCC23CCN(c2ncc(F)cn2)CC3)n1,Percent Effect,[1],-0.66%
same,Percent Effect,[2],-5.21%
CNC(=O)c1cnc(/C=C/c2ccc(OC)c(O)c2)s1,Percent Effect,[1],1.65%
same,Percent Effect,[2],-56.5%
Cc1nc(C(C)(C)NC(=O)Nc2cccc(C#N)c2)no1,Percent Effect,[1],-0.287%
same,Percent Effect,[2],-19.6%
Cc1nc2n(n1)CC(Nc1cc(C(F)(F)F)nc3ncnn13)CC2 (stereo unspecified),Percent Effect,[1],-5.49%
same,Percent Effect,[2],-1.67%
CCN1CCC(NC(=O)CN2CCc3c(ncn3C)C2)CC1,Percent Effect,[1],-4.88%
same,Percent Effect,[2],19.9%
Cc1ccc(C2C3=C(COC3=O)Nc3[nH]nc(C)c32)cc1C (stereo unspecified),Percent Effect,[1],-4.73%
same,Percent Effect,[2],-11.4%
COc1ccccc1OC1(C(=O)O)CCN(c2nccnc2C)CC1,Percent Effect,[1],1.09%
same,Percent Effect,[2],-3.46%
O=C(NCCCn1cncn1)NCC(c1ccco1)N1CCCCC1 (stereo unspecified),Percent Effect,[1],7.12%
same,Percent Effect,[2],18.2%
Cc1nc(CN2CCCC(CCNS(C)(=O)=O)C2)c[nH]1 (stereo unspecified),Percent Effect,[1],-4.89%
same,Percent Effect,[2],13%
Cc1ccc(CNC(C)c2ccc3[nH]c(=O)[nH]c3c2)s1 (stereo unspecified),Percent Effect,[1],1.6%
same,Percent Effect,[2],-1.3%
CC1CCc2nc(O)c(C(=O)NCc3cccc(F)c3)cc2C1 (stereo unspecified),Percent Effect,[1],1.04%
same,Percent Effect,[2],-8.04%
CCc1cnc(CNc2ccc(C(=O)N3CCCC(C)C3)cc2C)o1 (stereo unspecified),Percent Effect,[1],-5.74%
same,Percent Effect,[2],21.6%
CCc1nc(C2CCCN(C(=O)c3ccc4c(c3)nnn4C)C2)no1 (stereo unspecified),Percent Effect,[1],4.32%
same,Percent Effect,[2],-19.5%
O=C(CCc1nc2cccnc2[nH]1)NCc1ccc2c(c1)OCO2,Percent Effect,[1],0.0581%
same,Percent Effect,[2],-41.8%
c1ccc2cc(OCCN3CCn4c(nnc4C4CC4)C3)ccc2c1,Percent Effect,[1],3.95%
same,Percent Effect,[2],-16.6%
c1cnn(C2CN(Cc3nc(-c4ccsc4)no3)C2)c1,Percent Effect,[1],-1.81%
same,Percent Effect,[2],23%
Cn1ncc2c1C(COCC1CC1)CN(Cc1ccoc1)C2 (stereo unspecified),Percent Effect,[1],-4.51%
same,Percent Effect,[2],-1.73%
CN(C)C(=O)N1CCN(Cc2nnc(C(C)(C)C)o2)CC1,Percent Effect,[1],-2.73%
same,Percent Effect,[2],3.28%
COCCN1CCC2(CCN(Cc3nccs3)CC2)C1=O,Percent Effect,[1],3.12%
same,Percent Effect,[2],-8.73%
Cc1noc(CN2CCN(Cc3cccs3)CC2)n1,Percent Effect,[1],-1.85%
same,Percent Effect,[2],1.32%
Nc1nc2nc(C3CCCN(C(=O)c4cscn4)C3)ccc2s1 (stereo unspecified),Percent Effect,[1],0.603%
same,Percent Effect,[2],-35.5%
O=C(Cn1cc(I)cn1)N1CCc2ccccc2C1,Percent Effect,[1],2.67%
same,Percent Effect,[2],-31%
COc1ccc(CN2C[C@@H](OCc3ccccn3)[C@H]3COC[C@H]32)cc1,Percent Effect,[1],3.47%
same,Percent Effect,[2],12.7%
CSc1ncccc1C(=O)N1C[C@H]2CC[C@@H]1CN(c1ncccn1)C2,Percent Effect,[1],4.84%
same,Percent Effect,[2],-56.4%
CN1CCC(c2ncc3c(n2)CCN(C(=O)CC2C=CCC2)C3)CC1 (stereo unspecified),Percent Effect,[1],0.956%
same,Percent Effect,[2],-1.54%
CCn1cc(C(=O)NCc2csc(Br)c2)cn1,Percent Effect,[1],-3.16%
same,Percent Effect,[2],6.72%
Cc1ncccc1NC(=O)[C@H]1C[C@@H]2CCN(Cc3nccs3)C[C@@H]2O1,Percent Effect,[1],-3.35%
same,Percent Effect,[2],0.675%
Cc1nc(CSCCC(=O)NCc2cccnc2N(C)C)cs1,Percent Effect,[1],1.66%
same,Percent Effect,[2],-9.97%
O=C(c1n[nH]c(=O)c2ccccc12)N1CCCCC1c1ccn[nH]1 (stereo unspecified),Percent Effect,[1],-1.09%
same,Percent Effect,[2],17.2%
O=C(CCNC(=O)c1ccccc1)Nc1ccncc1,Percent Effect,[1],-1.89%
same,Percent Effect,[2],-111%
CCC1(CO)CCCN(c2ncccc2C#N)C1 (stereo unspecified),Percent Effect,[1],-1.73%
same,Percent Effect,[2],-8.75%
Cc1cnc(CN(C)C2CCN(CCc3ccccn3)CC2)cn1,Percent Effect,[1],4.34%
same,Percent Effect,[2],10.4%
CC(C)CCn1c(=O)nc2n1C(=O)N(c1ccc(F)cc1)C2,Percent Effect,[1],-0.24%
same,Percent Effect,[2],-15.1%
CCN(CC1CCOC1)C(=O)Nc1ccc(OC)nc1 (stereo unspecified),Percent Effect,[1],4.72%
same,Percent Effect,[2],-156%
Cc1cnn(CC2CCCN2C(=O)c2ccc(OC(C)C)nc2)c1 (stereo unspecified),Percent Effect,[1],-4.48%
same,Percent Effect,[2],-35%
CCc1ccc(O)c(C(=O)NC2CCN(C(=O)OC)CC2)c1,Percent Effect,[1],-2.88%
same,Percent Effect,[2],-48.7%
Cc1noc(C2CCCN(C(=O)c3ccc(Br)cc3F)C2)n1 (stereo unspecified),Percent Effect,[1],-4.41%
same,Percent Effect,[2],20.7%
O=C1CCC2(CCN(c3ncc(F)cn3)CC2)N1CCN1CCCC1,Percent Effect,[1],1.53%
same,Percent Effect,[2],-1.87%
COc1ccc(NC(=O)c2ccc[nH]2)c(N2CCN(C(C)=O)CC2)n1,Percent Effect,[1],1.11%
same,Percent Effect,[2],0.954%
Cc1nsc(C(=O)N2CCc3ccccc3C2)n1,Percent Effect,[1],-2.11%
same,Percent Effect,[2],-13.9%
CN1CCc2nc(C3CCN(C(=O)CCC4CCCC4)CC3)ncc2C1,Percent Effect,[1],2.63%
same,Percent Effect,[2],-43.2%
COc1ccc(C)cc1NC(=O)Nc1cnc(N2CCN(C)CC2)nc1,Percent Effect,[1],0.539%
same,Percent Effect,[2],-18.8%
Fc1ccc(CN2CCO[C@H]3[C@H](OCCN4CCCC4)CC[C@@H]32)cc1,Percent Effect,[1],2.94%
same,Percent Effect,[2],-20.2%
Cn1cc(CN2CCC3(C2)CN(Cc2ccsc2)C3)cn1,Percent Effect,[1],1.9%
same,Percent Effect,[2],-10.4%
Cc1ccc(C(=O)N2CCN(CCc3cccs3)CC2)c(=O)[nH]1,Percent Effect,[1],-1.83%
same,Percent Effect,[2],-29.5%
CC(=O)NC(C)CC(=O)NCc1cccnc1Oc1ccccc1C (stereo unspecified),Percent Effect,[1],-4.43%
same,Percent Effect,[2],2.41%
O=C(Cc1cccs1)N1C[C@@H]2COC[C@]2(COc2cccnc2)C1,Percent Effect,[1],-6.32%
same,Percent Effect,[2],-1.18%
CC(Cn1cccn1)NC(=O)Nc1nnc(C2CC2)s1 (stereo unspecified),Percent Effect,[1],-7.13%
same,Percent Effect,[2],7.79%
COc1cccc(C(=O)NCC(O)c2cccs2)c1 (stereo unspecified),Percent Effect,[1],-4.63%
same,Percent Effect,[2],2.93%
Cn1ccc2c(C(=O)N3CCC(C(N)=O)CC3)cccc21,Percent Effect,[1],0.465%
same,Percent Effect,[2],-43.9%
